Screening results deposited in PubChem BioAssay by National Center for Advancing Translational Sciences (NCATS).
NPSR antagonist = blocks cAMP signaling of the human neuropeptide S receptor. Q6W5P4. CHO-NPSR cells, cAMP TR-FRET, antagonist mode. Potency, µM (top dose mostly 38.3 µM), for the others: at the top dose activity change, negative = inhibition, actives largely listed as inhibitors. 1% of 220,000 active. AID 1461; note: potency is the fitted concentration of half-maximal effect; nearly all actives have a fitted effect of over 50% in size
KDM4E inh = inhibitors of human JMJD2E histone demethylase | B2RXH2 | JMJD2E catalytic domain, FDH-coupled NADH fluorescence (FDH is formaldehyde dehydrogenase) | Potency, µM (top dose mostly 57.1 µM), without a hit: at the highest dose activity change, negative = inhibition, usual class: inhibitors | 1.6% of 230,000 active | AID 2147; active = well fitted inhibition curve with a large enough effect, not every such curve was filed as active; inconclusive = small, poorly fitted or top-dose-only effect, or another doubt; inactive = no such curve, though single readings can be large or run the other way;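 note: potency is the fitted concentration of half-maximal effect; 0% = wells with enzyme and -100% = buffer wells without enzyme; nearly all actives have a fitted effect of over 50% in size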
FBPA coupling cs = inhibits coupling enzyme system, counter-screen for aldolase hits. activity change, negative = inhibition, % at 58.2 µM, hits read low. coupling enzyme system counterscreen, AmpLite Red fluorescence. 0.67% of 290,000 active; in the data active = activity change below about -30%
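Counterscreen of the coupled detection system alone, without aldolase: glyceraldehyde-3-phosphate coupling enzymes plus AmpLite Red readout. Compounds at 57.5 uM final, 10 min RT preincubation, 20 min RT reaction, fluorescence 525/598 nm.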
ALDH1A1 inh = blocks purified human ALDH1A1 activity; AID 1030; Potency, µM (top dose mostly 75.3 µM), for the others: at the top dose activity, negative = inhibition, most hits filed as inhibitors; Purified ALDH1A1, NADH fluorescence, propionaldehyde substrate; P00352; 7.3% of 220,000 active; active = well fitted inhibition curve with a large enough effect, not every such curve was filed as active; inconclusive = small, poorly fitted or top-dose-only effect, or another doubt; inactive = no such curve, though single readings can be large or run the other way;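 note: potency is the fitted concentration of half-maximal effect; plate controls were no enzyme wells and a reference inhibitor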
Target sequence (P00352 whole entry, looked up): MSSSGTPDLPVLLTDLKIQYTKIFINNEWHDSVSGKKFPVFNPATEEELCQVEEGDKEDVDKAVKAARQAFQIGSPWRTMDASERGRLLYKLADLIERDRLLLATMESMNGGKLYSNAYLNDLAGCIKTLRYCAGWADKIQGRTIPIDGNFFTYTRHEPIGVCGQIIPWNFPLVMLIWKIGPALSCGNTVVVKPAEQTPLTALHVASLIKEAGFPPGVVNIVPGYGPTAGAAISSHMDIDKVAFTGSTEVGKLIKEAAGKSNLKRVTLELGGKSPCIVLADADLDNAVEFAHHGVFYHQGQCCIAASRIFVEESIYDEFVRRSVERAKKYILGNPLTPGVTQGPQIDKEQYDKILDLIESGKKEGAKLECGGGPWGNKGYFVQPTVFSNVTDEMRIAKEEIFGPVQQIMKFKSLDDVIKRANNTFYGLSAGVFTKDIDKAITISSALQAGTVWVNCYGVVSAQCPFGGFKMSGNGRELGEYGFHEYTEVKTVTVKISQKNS
Sfp inh = inhibitors of Bacillus subtilis Sfp phosphopantetheinyl transferase; Q9F4F7; AID 1490; 3.5% of 310,000 active; Biochemical Sfp PPTase activity, qHTS; Potency, µM, for inactives: largest response in the series, negative = inhibition, actives largely listed as inhibitors;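 note: the enzyme is Sfp with the accession as filed and its product quenches rhodamine fluorescence; potency is the fitted concentration of half-maximal effect; 0% = enzyme reaction without inhibitor and -100% = no enzyme wells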
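After 15 min at room temperature with compound, 15 nM Sfp received 5 uM rhodamine-CoA plus 12.5 uM BHQ-2-ybbR (50 mM Hepes pH 7.6, 10 mM MgCl2). Rate came from the fluorescence difference over 30 min, ex 525/em 598 nm.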
GoLoco inh red = inhibitors of human Gai1-RGS12 GoLoco interaction (red fluorophore); P63096; Gai1:RGS12 GoLoco peptide FP, rhodamine, 10 min; Potency, µM (titrated, usually from 61.6 µM), for the others: at the top dose activity, negative = inhibition, usual class: inhibitors; 0.44% of 230,000 active; active = well fitted inhibition curve with a large enough effect, not every such curve was filed as active; inactive = no such curve, though single readings can be large or run the other way; note: potency is the fitted concentration of half-maximal effect; nearly all actives have a fitted effect of over 30% in size
Sfp PPTase conf = Sfp phosphopantetheinyl transferase inhibition, confirmation; 79% of 380 active; Potency, µM (top dose mostly 114 µM), without a hit: top-dose activity change, negative = inhibition, hits mostly inhibitors; Sfp PPTase enzymatic assay, qHTS titration; shares compounds with Sfp inh;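 note: potency is the fitted concentration of half-maximal effect; plate controls were uninhibited Sfp reaction for no effect and no enzyme control for full effect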
Target sequence (Q9F4F7 whole entry, looked up): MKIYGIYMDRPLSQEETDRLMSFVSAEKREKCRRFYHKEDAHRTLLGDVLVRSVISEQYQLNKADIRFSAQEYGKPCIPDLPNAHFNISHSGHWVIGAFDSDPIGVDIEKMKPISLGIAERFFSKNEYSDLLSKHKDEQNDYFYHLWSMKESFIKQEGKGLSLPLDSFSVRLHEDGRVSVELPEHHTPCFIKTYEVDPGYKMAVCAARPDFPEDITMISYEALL
Sfp gel assay = Inhibits Bacillus subtilis Sfp phosphopantetheinyl transferase. 20% of 210 active. Potency, µM, most hits filed as inhibitors. purified Sfp, gel-based phosphopantetheinylation read-out. shares compounds with Sfp inh;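 active = potency below 100 µM; inconclusive = dose-dependent response but potency above 100 µM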;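 note: band intensities scaled against SCH202676 control wells before curve fitting; potency is an IC50 for inhibitors of Sfp transfer activity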
An asterisk follows results filed as active; i = inactive; u = inconclusive; x = not tested or not shown; ! = a repeat was not active; [ ] = another dose, or the depositor's remark. Hits are enriched below; roughly 8.5% of the tested compounds scored in any of these assays. Unless noted, calls come from the whole dose curve; as a rule, active = well fitted curve in the direction sought with a large enough effect; inconclusive = small, poorly fitted or top-dose-only effect, or another doubt; inactive = no such curve, though single readings can be large; an effect the other way counts as inactive or inconclusive. Unless noted, % is set by controls: 0 for no effect and ±100 for the full control effect.

SMILES | NPSR antagonist | KDM4E inh | FBPA coupling cs | ALDH1A1 inh | Sfp inh | GoLoco inh red | Sfp PPTase conf | others
COc1ccc2[nH]c(S(=O)Cc3ncc(C)c(OC)c3C)nc2n1 (configuration not stated) | x | x | x | x | 45µM* | x | 19µM*
COc1ccc(C(=O)OCC(=O)N2CCCC2=O)c(OC)c1 | 17% | 3% | -2 | 9% | 7% | -5% | x
CSC1=C(C#N)C(=O)NC(c2ccc(Cl)cc2)S1 (configuration not stated) | -59% | 0% | 11 | x | -14% | 3% | x
CCOC(=O)c1cc(=O)n2nc(-c3ccccc3F)nc2s1 | u | -2% | 1 | u | 14µM* | -40% | 59µM*
O=C(O)c1cc(=O)c2c3nc4ccccc4oc-3cc(=O)c2[nH]1 | x | x | x | x | 45µM* | x | 53µM*
O=C(O)c1cc(/C=C/C(=O)c2cc(F)ccc2O)c2c(c1)COCO2 | -32% | -30% | 1 | x | 22µM* | 7% | 47µM* | Sfp gel assay=i
Cc1ccc(-c2nnc(Nc3ccccc3)c3ccccc23)cc1S(=O)(=O)NCC1CCCO1 (configuration not stated) | u | u | -2 | -4% | -8% | 6% | x
C[C@@]12CC(=O)[C@@H]3[C@@H](CCC4=CC(=O)CC[C@]43C)[C@@H]1CC=C2CC(=O)O | x | x | x | 6%[13.5 µM] | x | 6%[14.2 µM] | x
CC[C@H]1[C@@H]2C=C[C@@H]3[C@H]4C/C=C\C(=O)NCCC[C@@H]5NC(=O)C(=C5O)C(=O)CC[C@@H]4C[C@@H]3[C@H]2C[C@H]1C | x | x | -1 | -1% | -5% | 2% | x
CCOC(=O)c1nn(-c2ccccc2)c(=O)c2c(N)scc12 | 1%[46.1 µM] | u | -45* | u | 13µM* | -10% | 19µM*
COc1cc(-c2cc(C(=O)Nc3cccc(C(C)=O)c3)c3ccccc3n2)cc(OC)c1OC | x | x | 0 | x | 8% | x | x
CCc1c(C)sc(NC(=O)C2CCCCC2C(=O)O)c1C(N)=O (configuration not stated) | -10%[46.1 µM] | u | 0 | 1.6µM* | 4.5µM* | -10% | 11µM*
CCOC(=O)c1ccc(NC(=S)N2CCN(CCN=CC3=C(O)CC(C)(C)CC3=O)CC2)cc1 | 7% | -10% | -2 | 0.5µM* | 11µM* | 1% | 18% | Sfp gel assay=u
C#CCn1c(=NC(=O)CN2C(=O)CCC2=O)sc2cccc(OC)c21 | 3% | u | 2 | x | 25% | 9% | x
Cc1ccc(-c2csc3ncnc(NCCC(=O)O)c23)cc1C | x | x | 0 | x | 24% | x | x
O=C(NCc1ccco1)c1cc2c(s1)CCCCC2 | -15%[46.1 µM] | u | 0 | 28µM* | 3.5µM* | 5% | u
C/C(=C\c1cccc(Br)c1)C(=O)c1c(C)cc(C)[nH]c1=O | x | x | 3 | x | 8% | x | x
Cc1nc(-c2cc(-c3nc(-c4ccc(C(C)(C)C)cc4)no3)no2)cs1 | 13% | -5% | -3 | -16% | 40µM* | 12% | 15µM* | Sfp gel assay=i
O=C(NC1CC1)c1cc(=O)c2ccccc2o1 | -1%[46.1 µM] | -4% | -1 | 13% | 5% | 5% | x
CCC1CC2(C)NC(=O)c3c(sc4c3CC(C)(C)OC4)N2C1=O (configuration not stated) | 2%[46.1 µM] | u | 1 | u | 16µM* | -5% | 19µM*
O=C(CSc1nc2cc([N+](=O)[O-])ccc2n1-c1ccccc1)NCc1ccc2c(c1)OCO2 | -16% | 5% | 5 | -2% | 1µM* | -2% | 15µM*
C=CCn1c(=N)n(CC(O)COc2ccccc2OC)c2ccccc21 (configuration not stated) | -3%[46.1 µM] | 3% | 0 | 19% | 22% | 5% | x
CSc1ccccc1NC(=S)NCc1ccc(Cl)cc1 | x | x | 3 | x | 10% | x | x
COc1ccc(NC(=O)CC2Nc3cc(C)c(C)cc3NC2=O)c([N+](=O)[O-])c1 (configuration not stated) | -10% | 3% | 4 | 5% | -10% | 12% | x
O=C(CN1C(=O)CC(c2ccco2)Sc2ccccc21)NCC1CCCO1 (configuration not stated) | 5%[46.1 µM] | -18% | -8 | 10µM* | 11µM* | -12% | 7.4µM*
SMILES | NPSR antagonist | KDM4E inh | FBPA coupling cs | ALDH1A1 inh | Sfp inh | GoLoco inh red | Sfp PPTase conf | others
COC(=O)c1c(NC(=O)COC(=O)c2ccc(Cl)cc2[N+](=O)[O-])sc2c1CCCCC2 | -36% | -9% | 0 | 1% | 10µM* | 9% | u
CC(C)(O)C#Cc1ccc(C(=O)N2CCCC(CNS(=O)(=O)c3cccs3)C2)o1 (configuration not stated) | x | x | x | x | 40µM* | x | 59µM*
CCC1CCc2c(sc(NC(=O)c3cnccn3)c2C(N)=O)C1 (configuration not stated) | x | x | 2 | x | 10µM* | x | 8.3µM*
CC(C)(C)c1ccc(NS(=O)(=O)c2ccc(N)cc2)cc1 | 25% | -3% | -4 | -12%[13.5 µM] | -20% | -7%[14.2 µM] | x
O=C(/C=C/c1ccc(F)cc1)NC(=S)NNC(=O)c1cnccn1 | 7% | u | 2 | x | 11% | -10% | x
CCN(CC1CCCN(CCc2cccc(OC)c2)C1)C(=O)c1ccoc1C (configuration not stated) | x | x | x | x | 12% | x | x
CCOc1ccc2nc(SCC(=O)c3ccc(C)s3)sc2c1 | -28%[46.1 µM] | -1% | -6 | u | 18µM* | 10% | u | Sfp gel assay=i
Cc1ccc(NC(=O)C2C3C=CC(O3)C2C(=O)O)cc1C (configuration not stated) | x | x | 5 | x | 16% | x | x
Cc1cc2c(c(=O)n1Cc1ccccc1)C1O[C@](CCCCN3C(=O)c4ccccc4C3=O)(Cc3cc(C#N)ccc31)O2 | x | x | -2 | x | 7% | x | x
CC(=O)c1cc(CN2CCN(C3CCCCC3)C(CCO)C2)cs1 (configuration not stated) | -15% | -1% | 2 | -3% | 9% | 0% | x
O=C(O)c1ccc(CNC(=O)C2CCCN2C(=O)OCc2ccccc2)cc1 (configuration not stated) | x | x | 7 | x | 6% | x | x
O=[N+]([O-])c1ccc2nc(-c3ccc(Cl)cc3)[nH]c2c1 | -11% | 2% | -20 | u | 0.35µM* | 2% | -3% | Sfp gel assay=56µM*
CCn1c(=O)c(=O)[nH]c2cc(C(=O)NCc3ccc(F)cc3)ccc21 | x | x | 0 | x | 13% | x | x
Nc1c(C(=O)Nc2ccccc2F)sc2nc(-c3ccco3)ccc12 | 20%[46.1 µM] | u | 0 | u | 4µM* | 24% | 1.7µM*
